# Assay results reported in PubChem BioAssay (NCATS).
# Results filed as inconclusive are left out. A call without a number means that no potency is given here. Activity calls are given as the source filed them. Calls come from the whole dose curve; as a rule, active = well fitted inhibition curve with a large enough effect; inconclusive = small, poorly fitted or top-dose-only effect; inactive = flat fitted curve, though single readings scatter.
# Target: Calcium and integrin-binding protein 1 (Homo sapiens) (UniProt Q99828)
# Sequence (Q99828 whole entry, looked up): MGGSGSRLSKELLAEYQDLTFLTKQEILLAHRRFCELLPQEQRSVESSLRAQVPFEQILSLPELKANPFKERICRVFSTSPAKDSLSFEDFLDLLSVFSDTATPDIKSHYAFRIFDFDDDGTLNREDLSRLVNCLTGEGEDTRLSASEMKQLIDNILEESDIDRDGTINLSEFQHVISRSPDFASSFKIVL
# Assay: Primary qHTS for Identification of Calcium Integrin Binding Protein 1 (CIB1) Competitor (AID 1508620);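 note: GST tagged CIB1 binding a fluorescein labelled alphaIIb integrin peptide tracer; top concentration of the series differs between compounds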
# Settings: CIB1-GST / FITC-alphaIIb peptide fluorescence polarization; series mostly up to 114 µM
# Procedure, shortened: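 Fluorescence polarization competition: CIB1-GST (1 uM final) preincubated with compound 15 min at room temperature, then FITC-labeled alphaIIb peptide (100 nM final) added for another 15 min. Polarization read at Ex 480/Em 540.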
row,Structure (SMILES),Potency
1,CC1=C(C(=O)c2ccccc2)C(c2ccccc2Cl)N=C(Nc2nc3ccccc3o2)N1 (stereo unspecified),inactive
2,CC(C)(C)OC(=O)Cc1nnc(-c2nc3ccccc3[nH]2)s1,inactive
3,Cc1cc(N[S+](=O)([O-])c2ccc(NC(=O)Cc3ccc(F)c(C)c3)cc2)no1,inactive
4,Cc1ccc(NC(=O)CN2C(=O)N/C(=C\c3cccn3-c3ccc(P(=O)(O)O)cc3)C2=O)cc1,inactive
5,Cc1ccc(N[S+](=O)([O-])c2cc3c(cc2Cl)CCC(=O)N3)cc1Br,inactive
6,O=C(/C=C/c1ccc(C(F)(F)F)cc1)Nc1cccc([S+](=O)([O-])Nc2ccccc2F)c1,inactive
7,COc1ccc(-c2nc3cccc(OC)c3c(=O)n2Cc2ccccc2)cc1COc1ccc(NC(C)=O)cc1,inactive
8,N#Cc1ccc(-c2ccc(=O)n(CC(=O)NCCc3ccccc3)n2)cc1,inactive
9,O=C1CCc2cc(S(=O)(=O)Nc3cccc(C(F)(F)F)c3)ccc2N1,inactive
10,COc1cc(-c2nc(Nc3ccc(F)c(F)c3)c3ccccc3n2)ccn1,inactive
11,O=C1Nc2ccccc2/C1=C\c1cc(F)c(O)c(F)c1,inactive
12,CN(C)c1ccc(-c2cc(O)c3ncccc3c2)cc1,inactive
13,N#Cc1ccc(-c2ccc(CNc3ccc(N4CCC(C#N)CC4)cc3)o2)cc1,inactive
14,Cc1cccc(-n2cnc3cc(C(=O)N4CCC(N5CCOCC5)CC4)ccc32)c1,inactive
15,Cc1cc(N[S+](=O)([O-])c2ccc(NC(=O)Cc3ccc4nccnc4c3)cc2)no1,inactive
16,CC(C)(C)c1ccc(CSc2nc3ncc(Br)cc3[nH]2)cc1,inactive
